Results: PubChem BioAssay (NCATS)
Inconclusive results are not listed. Activity calls are given as the source filed them. Unless noted, calls follow the shape of the dose curve; as a rule, active = well fitted curve in the direction sought with a large enough effect; inconclusive = small, poorly fitted or top-dose-only effect, or another doubt; inactive = no such curve, though single readings can be large; an effect the other way counts as inactive or inconclusive.

How the values were obtained:
Furin (Homo sapiens) = Furin (Homo sapiens) (UniProt P09958); assay: Furin counterscreen qHTS for Zika virus inhibitors (AID 1347149);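 also: purified recombinant full-length human furin enzyme at 5 nM; fluorescence gain from furin cutting a BOC-RVRR-AMC peptide substrate over 15 min; top concentration of the series differs between compounds; plate controls were no-inhibitor control for no effect and no-enzyme control for full effect; nearly all actives have a fitted effect of over 70% in size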
In short: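 Counterscreen measures cleavage of 2 microM BOC-RVRR-AMC, below its ~15 microM Km, by 5 nM full-length human furin at pH 7.0 after a 15-min compound preincubation. Inhibition derives from the 15-min fluorescence increase at 37C.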

[1] = test system: Zika virus NS2B-NS3 protease (linked construct); assay: Confirmatory screen NINDS AMC qHTS for Zika virus inhibitors (AID 1347152);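 also: AMC fluorescence gain from cleaved Bz-Nle-KRR-AMC substrate over 15 min; top concentration of the series differs between compounds; 0% = no-inhibitor control and -100% = no-enzyme control; nearly all actives have a fitted effect of over 70% in size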
In short: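 Linked NS2B-NS3 protease, 1 nM, in 10 mM Tris-HCl pH 8.0, 0.01% Tween 20; compounds preincubated 15 min at room temperature. Nle-KRR-AMC 10 microM (Km 18.3 µM); 15-min fluorescence change (340/450 nm) fitted to 4-parameter Hill.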

[2] = ZIKV-mCherry secondary qHTS for Zika virus inhibitors (AID 1347158); also: top concentration of the series differs between compounds
In short: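 This orthogonal imaging screen measured ZIKV-mCherry infection of Vero cells exposed to compound, MOI 1, 48-72 h. Percent infection came from segmented nuclei scored mCherry-positive above 3 SD of negative controls.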

[3] = test system: Zika virus NS2B-NS3 protease (linked); assay: 384 well plate NINDS AMC confirmatory qHTS for Zika virus inhibitors (AID 1347163); also: potency is read from the fitted curve at half-maximal effect; nearly all actives have a fitted effect of over 50% in size
In short: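 Enzyme (5, 30 or 60 nM final) first met test compounds for ~15 min. The AMC-tagged peptide Ac-VKTGKR-AMC followed at 30 microM. Fluorescence was then recorded at 25 min and scaled against no-enzyme and no-inhibitor wells.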

[4] = test system: Zika virus NS2B-NS3 protease (linked construct); assay: 384 well plate NINDS Rhodamine confirmatory qHTS for Zika virus inhibitors (AID 1347164);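 also: fluorescence from protease cleavage of Ac-LKRR-rhodamine 110 substrate; potency is read from the fitted curve at half-maximal effect; nearly all actives have a fitted effect of over 65% in size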
In short: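 Linked NS2B-NS3 protease (final 5, 30 or 60 nM) preincubated ~15 minutes with compounds, then 10 microM Ac-LKRR-Rhodamine 110 added. Fluorescence (485/538 nm) read after 25 minutes at room temperature, normalized to no-enzyme and no-inhibitor controls.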

[5] = Tertiary RLuc qRT-PCR qHTS assay for Zika virus inhibitors (AID 1347169); also: top concentration of the series differs between compounds; % is scaled to controls: 0 for no effect and ±100 for the full control effect; nearly all actives have a fitted effect of over 55% in size
In short: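 Vero cells (1,000/well) infected with recombinant ZIKV-RLuc (Cambodian) at MOI 1-2 after compound addition, 48-72 hrs at 37 degrees C. Live-cell Renilla luciferase substrate added; luminescence read after 1-1.5 hrs.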

[6] = biological target: ATP-dependent 6-phosphofructokinase (Trypanosoma brucei brucei) (UniProt O15648); assay: qHTS Assay to Find Inhibitors of T. brucei phosphofructokinase: hit validation (AID 492961);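 also: luminescence reports ADP formed as PFK phosphorylates fructose-6-phosphate with ATP; % is scaled to controls: 0 for no effect and ±100 for the full control effect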
In short: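 Measures ADP output of PFK (1.25 nM) at 0.1 mM ATP, 0.5 mM F6P, pH 8.0 TEA buffer with 5 mM MgCl2. No-enzyme wells define full inhibition; uninhibited enzyme wells define zero.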

[7] = biological target: Ubiquitin carboxyl-terminal hydrolase 1 (Homo sapiens) (UniProt O94782); assay: Inhibitors of USP1/UAF1: Pilot qHTS (AID 504865);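 also: rhodamine fluorescence freed from ubiquitin-rhodamine substrate followed over time; top concentration of the series differs between compounds; % is scaled to controls: 0 for no effect and ±100 for the full control effect; nearly all actives have a fitted effect of over 35% in size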
In short: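 USP1/UAF1 complex at 1 nM preincubated 15 min at room temperature with compound, then Ub-Rho substrate added at 150 nM final. Fluorescence (480/540 nm) read kinetically in 50 mM HEPES pH 7.8, 0.5 mM EDTA, 1 mM TCEP, 0.1 mg/ml BSA, 0.01% Tween-20.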

[8] = biological target: Luciferin 4-monooxygenase (Photinus pyralis) (UniProt P08659); assay: Biochemical firefly luciferase enzyme assay for NPC (AID 624030);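 also: purified P. pyralis luciferase at 10 nM with luciferin and ATP substrate; 0% = DMSO and -100% = full luciferase inhibition by PTC124 control; nearly all actives have a fitted effect of over 70% in size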
In short: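 Direct inhibition of firefly luciferase enzyme (10 nM final, 50 mM Tris Acetate) assessed by luminescence within 5 minutes. Percent activity scaled between DMSO and PTC124 positive control, with concentration-effect curves classified by fit quality and response.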

[9] = S16 Schwann cell viability assay (CellTiter-Glo assay) (AID 624031);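 also: cellular ATP luminescence as a viability measure; plate controls were DMSO-treated cells for no effect and cell-free wells for full effect; nearly all actives have a fitted effect of over 70% in size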
In short: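 Native S16 Schwann cells (rat), serum-containing medium, overnight attachment then 24 h drug exposure at 37 °C/5% CO2. CellTiter-Glo ATP signal; normalized to cell-free and vehicle wells.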

[10] = S16 Schwann cell PMP22 intronic element beta-lactamase assay (AID 624044; calls by dose curve; also: potency is read from the fitted curve at half-maximal effect; nearly all actives have a fitted effect of over 15% in size)
In short: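 Beta-lactamase reporter under a PMP22 intronic regulatory element in stable S16 rat Schwann cells; 24 h compound exposure. 460 nm blue signal normalized between DMSO (0%) and potassium clavulanate, with 535 nm FRET tracking viability; curves classed by r2 and response.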

[11] = test system: Zika virus NS2B-NS3 protease (unlinked); assay: Optimization of GU AMC qHTS for Zika virus inhibitors: Unlinked NS2B-NS3 protease assay (AID 1347151);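 also: 0% = no-inhibitor control and -100% = no-enzyme control; nearly all actives have a fitted effect of over 80% in size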
In short: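 Noncovalent NS2B hydrophilic domain–NS3 protease complex (25 nM final) in 10 mM Tris-HCl pH 8.0, 0.01% Tween 20; AMC substrate, room temperature 15 min (~20% conversion); fluorescence change normalized, 4-parameter Hill fit.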

[12] = Vero cells viability qHTS for Zika virus inhibitors (AID 1347167); also: % is scaled to controls: 0 for no effect and ±100 for the full control effect
In short: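 Luminescent ATP readout (CellTiter Glo) after 30 min at 37 degrees C gives viability; cells in DMEM + 4% FBS were treated 24 to 48 hours with compound, following overnight attachment.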

[13] = qHTS profiling for inhibitors of Plasmodium falciparum proliferation (AID 504749); also: nearly all actives have a fitted effect of over 60% in size; also: potency is read from the fitted curve at half-maximal effect;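 as to activity, negative = inhibition: 0% = DMSO vehicle and full inhibition = artemisinin control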; conditions: P. falciparum in erythrocytes, SYBR Green DNA, 72 h, at 28.7 µM (top of the series)
In short: (§1)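 In a 72 h erythrocytic culture (37 C, humidified, 5% CO2) at 2.5% hematocrit and 0.3% starting parasitemia, compounds were tested; SYBR Green I in detergent lysis buffer stained parasite DNA overnight.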

3D7 = assay: as above; conditions: P. falciparum in erythrocytes, SYBR Green DNA, 72 h; series mostly up to 28.7 µM
In short: as §1

AS120 = assay: as above; conditions: P. falciparum in erythrocytes, SYBR Green DNA, 72 h; series mostly up to 28.7 µM
In short: as §1

ATS95 = assay: as above; conditions: P. falciparum in erythrocytes, SYBR Green DNA, 72 h; series mostly up to 28.7 µM
In short: as §1

C2A = assay: as above; conditions: P. falciparum in erythrocytes, SYBR Green DNA, 72 h; series mostly up to 28.7 µM
In short: as §1

CP185 = assay: as above; conditions: P. falciparum in erythrocytes, SYBR Green DNA, 72 h; series mostly up to 28.7 µM
In short: as §1

CP191 = assay: as above; conditions: P. falciparum in erythrocytes, SYBR Green DNA, 72 h; series mostly up to 28.7 µM
In short: as §1

CP192 = assay: as above; conditions: P. falciparum in erythrocytes, SYBR Green DNA, 72 h; series mostly up to 28.7 µM
In short: as §1

CP201 = assay: as above; conditions: P. falciparum in erythrocytes, SYBR Green DNA, 72 h; series mostly up to 28.7 µM
In short: as §1

CP211 = assay: as above; conditions: P. falciparum in erythrocytes, SYBR Green DNA, 72 h; series mostly up to 28.7 µM
In short: as §1

CP215 = assay: as above; conditions: P. falciparum in erythrocytes, SYBR Green DNA, 72 h; series mostly up to 28.7 µM
In short: as §1

CP237 = assay: as above; conditions: P. falciparum in erythrocytes, SYBR Green DNA, 72 h; series mostly up to 28.7 µM
In short: as §1

CP238 = assay: as above; conditions: P. falciparum in erythrocytes, SYBR Green DNA, 72 h; series mostly up to 28.7 µM
In short: as §1

CP247 = assay: as above; conditions: P. falciparum in erythrocytes, SYBR Green DNA, 72 h; series mostly up to 28.7 µM
In short: as §1

CP250 = assay: as above; conditions: P. falciparum in erythrocytes, SYBR Green DNA, 72 h; series mostly up to 28.7 µM
In short: as §1

CP252 = assay: as above; conditions: P. falciparum in erythrocytes, SYBR Green DNA, 72 h; series mostly up to 28.7 µM
In short: as §1

CP256 = assay: as above; conditions: P. falciparum in erythrocytes, SYBR Green DNA, 72 h; series mostly up to 28.7 µM
In short: as §1

CP262 = assay: as above; conditions: P. falciparum in erythrocytes, SYBR Green DNA, 72 h; series mostly up to 28.7 µM
In short: as §1

CP266 = assay: as above; conditions: P. falciparum in erythrocytes, SYBR Green DNA, 72 h; series mostly up to 28.7 µM
In short: as §1

CP269 = assay: as above; conditions: P. falciparum in erythrocytes, SYBR Green DNA, 72 h; series mostly up to 28.7 µM
In short: as §1

CP291 = assay: as above; conditions: P. falciparum in erythrocytes, SYBR Green DNA, 72 h; series mostly up to 28.7 µM
In short: as §1

CP305 = assay: as above; conditions: P. falciparum in erythrocytes, SYBR Green DNA, 72 h; series mostly up to 28.7 µM
In short: as §1

CP315 = assay: as above; conditions: P. falciparum in erythrocytes, SYBR Green DNA, 72 h; series mostly up to 28.7 µM
In short: as §1

CP325 = assay: as above; conditions: P. falciparum in erythrocytes, SYBR Green DNA, 72 h; series mostly up to 28.7 µM
In short: as §1

CP329 = assay: as above; conditions: P. falciparum in erythrocytes, SYBR Green DNA, 72 h; series mostly up to 28.7 µM
In short: as §1

DFO2036 = assay: as above; conditions: P. falciparum in erythrocytes, SYBR Green DNA, 72 h; series mostly up to 28.7 µM
In short: as §1

DIV30 = assay: as above; conditions: P. falciparum in erythrocytes, SYBR Green DNA, 72 h; series mostly up to 28.7 µM
In short: as §1

Dd2 = assay: as above; conditions: P. falciparum in erythrocytes, SYBR Green DNA, 72 h; series mostly up to 28.7 µM
In short: as §1

ECU = assay: as above; conditions: P. falciparum in erythrocytes, SYBR Green DNA, 72 h; series mostly up to 28.7 µM
In short: as §1

FAB9 = assay: as above; conditions: P. falciparum in erythrocytes, SYBR Green DNA, 72 h; series mostly up to 28.7 µM
In short: as §1

HB3 = assay: as above; conditions: P. falciparum in erythrocytes, SYBR Green DNA, 72 h; series mostly up to 28.7 µM
In short: as §1

JCK = assay: as above; conditions: P. falciparum in erythrocytes, SYBR Green DNA, 72 h; series mostly up to 28.7 µM
In short: as §1

PC15 = assay: as above; conditions: P. falciparum in erythrocytes, SYBR Green DNA, 72 h; series mostly up to 28.7 µM
In short: as §1

PC26 = assay: as above; conditions: P. falciparum in erythrocytes, SYBR Green DNA, 72 h; series mostly up to 28.7 µM
In short: as §1

PC49 = assay: as above; conditions: P. falciparum in erythrocytes, SYBR Green DNA, 72 h; series mostly up to 28.7 µM
In short: as §1

SC27B = assay: as above; conditions: P. falciparum in erythrocytes, SYBR Green DNA, 72 h; series mostly up to 28.7 µM
In short: as §1

TAB113 = assay: as above; conditions: P. falciparum in erythrocytes, SYBR Green DNA, 72 h; series mostly up to 28.7 µM
In short: as §1

TAB165 = assay: as above; conditions: P. falciparum in erythrocytes, SYBR Green DNA, 72 h; series mostly up to 28.7 µM
In short: as §1

Furin (Homo sapiens), sequence (P09958 whole entry, looked up): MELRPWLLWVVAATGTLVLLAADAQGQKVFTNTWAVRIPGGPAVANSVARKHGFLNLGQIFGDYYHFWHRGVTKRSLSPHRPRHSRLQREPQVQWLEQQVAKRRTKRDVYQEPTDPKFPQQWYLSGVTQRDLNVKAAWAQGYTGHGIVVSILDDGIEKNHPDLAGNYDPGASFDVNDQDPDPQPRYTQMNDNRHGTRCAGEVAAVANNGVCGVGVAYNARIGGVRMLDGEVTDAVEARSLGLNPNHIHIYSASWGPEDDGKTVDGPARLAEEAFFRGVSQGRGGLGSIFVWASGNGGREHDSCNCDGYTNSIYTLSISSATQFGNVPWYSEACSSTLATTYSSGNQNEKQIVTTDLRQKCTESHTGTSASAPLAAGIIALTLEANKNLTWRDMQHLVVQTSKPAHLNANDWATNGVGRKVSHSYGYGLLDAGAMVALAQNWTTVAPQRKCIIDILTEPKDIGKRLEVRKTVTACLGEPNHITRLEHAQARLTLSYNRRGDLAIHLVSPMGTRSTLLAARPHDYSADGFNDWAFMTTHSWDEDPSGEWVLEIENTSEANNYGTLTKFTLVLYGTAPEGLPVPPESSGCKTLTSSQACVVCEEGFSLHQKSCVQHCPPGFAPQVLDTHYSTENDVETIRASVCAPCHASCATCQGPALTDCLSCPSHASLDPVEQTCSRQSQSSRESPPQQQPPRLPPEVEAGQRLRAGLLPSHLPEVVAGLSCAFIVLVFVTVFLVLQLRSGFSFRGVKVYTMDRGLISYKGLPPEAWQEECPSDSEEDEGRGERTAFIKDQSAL
Luciferin 4-monooxygenase (Photinus pyralis), sequence (P08659 whole entry, looked up): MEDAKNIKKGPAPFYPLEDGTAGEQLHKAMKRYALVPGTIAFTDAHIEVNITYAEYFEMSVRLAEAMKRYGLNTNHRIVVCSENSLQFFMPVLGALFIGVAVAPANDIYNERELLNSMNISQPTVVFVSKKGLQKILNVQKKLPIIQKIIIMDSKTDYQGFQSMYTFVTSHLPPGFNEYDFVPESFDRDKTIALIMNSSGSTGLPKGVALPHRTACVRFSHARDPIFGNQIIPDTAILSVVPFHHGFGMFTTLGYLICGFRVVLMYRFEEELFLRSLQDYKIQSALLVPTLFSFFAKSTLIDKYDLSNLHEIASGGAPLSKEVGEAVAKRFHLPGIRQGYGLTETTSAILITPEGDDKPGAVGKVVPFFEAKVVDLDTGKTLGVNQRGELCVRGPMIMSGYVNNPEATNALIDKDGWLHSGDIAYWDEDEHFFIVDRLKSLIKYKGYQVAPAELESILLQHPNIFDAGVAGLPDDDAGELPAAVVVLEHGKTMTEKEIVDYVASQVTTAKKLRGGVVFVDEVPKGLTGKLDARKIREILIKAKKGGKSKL
ATP-dependent 6-phosphofructokinase (Trypanosoma brucei brucei), sequence (O15648 whole entry, looked up): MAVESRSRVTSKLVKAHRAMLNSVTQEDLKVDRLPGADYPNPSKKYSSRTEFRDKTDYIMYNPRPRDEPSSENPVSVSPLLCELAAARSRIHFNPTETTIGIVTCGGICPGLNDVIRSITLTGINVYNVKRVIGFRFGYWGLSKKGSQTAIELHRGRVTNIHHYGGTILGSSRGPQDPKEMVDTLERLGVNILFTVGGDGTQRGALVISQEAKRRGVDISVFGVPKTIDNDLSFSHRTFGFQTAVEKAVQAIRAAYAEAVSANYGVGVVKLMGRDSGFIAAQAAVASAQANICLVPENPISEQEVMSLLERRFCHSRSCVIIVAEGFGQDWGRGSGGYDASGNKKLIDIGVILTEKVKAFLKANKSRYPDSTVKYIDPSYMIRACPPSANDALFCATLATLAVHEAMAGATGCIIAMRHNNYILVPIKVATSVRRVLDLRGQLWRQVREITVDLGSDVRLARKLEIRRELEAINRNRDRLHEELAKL
Ubiquitin carboxyl-terminal hydrolase 1 (Homo sapiens), sequence (O94782 whole entry, looked up): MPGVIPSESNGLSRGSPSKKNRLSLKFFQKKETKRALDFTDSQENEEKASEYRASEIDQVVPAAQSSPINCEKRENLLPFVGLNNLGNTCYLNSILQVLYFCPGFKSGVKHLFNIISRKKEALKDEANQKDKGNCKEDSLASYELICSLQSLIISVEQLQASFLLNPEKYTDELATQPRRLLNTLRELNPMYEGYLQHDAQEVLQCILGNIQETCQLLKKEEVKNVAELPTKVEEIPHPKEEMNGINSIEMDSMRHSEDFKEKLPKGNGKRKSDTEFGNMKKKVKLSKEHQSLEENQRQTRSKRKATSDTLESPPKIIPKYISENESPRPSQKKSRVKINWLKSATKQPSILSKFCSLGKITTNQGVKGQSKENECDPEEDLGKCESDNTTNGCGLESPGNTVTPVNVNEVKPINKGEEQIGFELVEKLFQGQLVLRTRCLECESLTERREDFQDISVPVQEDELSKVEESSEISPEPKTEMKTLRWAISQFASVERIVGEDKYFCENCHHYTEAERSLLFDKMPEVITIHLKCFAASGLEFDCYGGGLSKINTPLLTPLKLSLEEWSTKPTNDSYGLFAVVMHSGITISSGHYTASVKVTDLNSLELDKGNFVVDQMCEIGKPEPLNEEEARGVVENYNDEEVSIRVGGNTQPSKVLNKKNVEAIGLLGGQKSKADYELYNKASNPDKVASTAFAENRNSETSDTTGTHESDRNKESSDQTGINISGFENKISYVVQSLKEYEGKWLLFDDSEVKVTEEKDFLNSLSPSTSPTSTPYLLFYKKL

N#Cc1ccccc1OCC1CN(Cc2cccc(C(F)(F)F)c2)C(=O)c2c(ccnc2-c2ccc(OCC(=O)O)cc2)O1 (stereo not drawn)
inactive: Potency (Furin (Homo sapiens)) | Potency [1] | Potency [2] | Potency [5]
active: Potency [3] 70.8 µM | Potency [4] 56.2 µM

O=C1c2cccc3c2[C@@H](CCC3)CN1[C@@H]1CN2CCC1CC2
active: Potency [10] 11.2 µM | Potency (CP237) 10 µM | Potency (Dd2) 12.6 µM
inactive: outcome [6] | Potency [7] | Potency [8] | outcome [9] | Potency (Furin (Homo sapiens)) | Potency [11] | Potency [12] | activity, negative = inhibition ([13]; parasite line A) -7.65% | activity, negative = inhibition ([13]; parasite line B) 6.33% | Potency (3D7) | Potency (AS120) | Potency (ATS95) | Potency (C2A) | Potency (CP185) | Potency (CP191) | Potency (CP192) | Potency (CP201) | Potency (CP211) | Potency (CP215) | Potency (CP238) | Potency (CP247) | Potency (CP250) | Potency (CP252) | Potency (CP256) | Potency (CP262) | Potency (CP266) | Potency (CP269) | Potency (CP291) | Potency (CP305) | Potency (CP315) | Potency (CP325) | Potency (CP329) | Potency (DFO2036) | Potency (DIV30) | Potency (ECU) | Potency (FAB9) | Potency (HB3) | Potency (JCK) | Potency (PC15) | Potency (PC26) | Potency (PC49) | Potency (SC27B) | Potency (TAB113) | Potency (TAB165)
